Records with an inconclusive call do not appear. The source made the active and inactive calls. Rule for the calls: active = hit-call score of the fitted dose curve at least 0.9, where 1 is the maximum; inconclusive = response in the unintended direction; inactive = score below 0.9.
Assay: ATG_M_19_TRANS: Attagene TRANS-FACTORIAL HepG2 Assay for M19 Transcription Factor (Internal Marker) (AID 2282974)
Details: HepG2 Attagene TRANS-FACTORIAL M19 internal marker reporter
Experimental: ATG_TRANS is a cell-based, multiplexed-readout assay that uses HepG2, a human liver cell line, with measurements taken at 24 hours after chemical dosing in a 24-well plate.ATG_M_19_TRANS is one of 30 assay component(s) measured or calculated from the ATG_TRANS assay. It is designed to make measurements of mRNA induction, a form of inducible reporter, as detected with fluorescence intensity signals by Reverse transcription polymerase chain reaction (RT-PCR) and Capillary electrophoresis technology.Data from the assay component ATG_M_19_TRANS was analyzed into 1 assay endpoint. This assay endpoint, ATG_M_19_TRANS, was analyzed in the positive analysis fitting direction relative to DMSO as the negative control and baseline of activity. Using a type of inducible reporter, measures of mRNA for gain-of-signal activity can be used to understand the background control at the transcription factor-level as they relate to the gene . Furthermore, this assay endpoint can be referred to as a secondary readout, because this assay has produced multiple assay endpoints where this one serves a background control function. To generalize the intended target to other relatable targets, this assay endpoint is annotated to the background measurement intended target family, where the subfamily is internal marker.
Human liver HepG2 cells are transiently transfected with multiple reporter transcription units (MRTUs) in 6-well plates using FuGene 6 reagent (Roche; 3 ml FuGene/1 mg DNA). The MRTU constructs are regulated by a cis-regulating element (promoter). […] A major difference between the CIS and TRANS system is that in CIS activities of endogenous TFs are measured, whereas the TRANS assay evaluates changes in activities of exogenous, chimeric NR-Gal4 proteins. […] At the end of 24 hour incubation, total RNA was isolated using TriZol reagent (Invitrogen). The isolated RNA is then reverse-transcribed using oligo(dT) primer and Mo-MLV reverse transcriptase (Invitrogen) with DNAse I (Ambion) treatment for 30 min. The one-tenth of the produced cDNA was amplified by PCR using Taq DNA polymerase (Invitrogen) and two reporter sequence-specific primers. The PCR products were fluorescently labeled by primer extension with 6-arboxyfluorescein (6-FAM) 5'-labeled reporter sequence-specific primer (2 min at 95 C, 20 s at 68 C and 10 min at 72 C) and these products were digested with 5U of HpaI (New England Biolabs) for 2h at 37 C. The fragments were purified using Qiaquick PCR columns (Qiagen), analyzed on an ABI 3130xL genetic analyzer (Applied Biosystems) with peak positions identified by using a set of X-rhodamine (ROX)-labeled MapMarker1000 molecular weight standards (BioVentures). The raw capillary electrophoresis data was processed using Attagraph software (Attagene).

SMILES | outcome | AC50
c1ccc2n[nH]nc2c1 | inactive | 
Cc1cc2c(cc1C(F)(F)F)N(C(=O)Nc1ccc(Oc3cccnc3C)nc1)CC2 | inactive | 
O=C1CCC(C2CCCCC2)CC1 | inactive | 
Cc1cccc2ccccc12 | inactive | 
CC(=O)N1CCN(c2ccc(OC[C@H]3CO[C@](Cn4ccnc4)(c4ccc(Cl)cc4Cl)O3)cc2)CC1 | inactive | 
C[C@]12CC[C@@H]3c4ccc(O)cc4CC[C@H]3[C@@H]1CC[C@H]2O | inactive | 
O=C=NCCCCCCN=C=O | inactive | 
CO[C@H]1/C=C/O[C@@]2(C)Oc3c(C)c(O)c4c(O)c(c(/C=N/N5CCN(C)CC5)c(O)c4c3C2=O)NC(=O)/C(C)=C\C=C\[C@H](C)[C@H](O)[C@@H](C)[C@@H](O)[C@@H](C)[C@H](OC(C)=O)[C@@H]1C | inactive | 
CCCCCCCCCCCO |  | 158 µM (active)
CC1(C)NC(=O)N(c2ccc([N+](=O)[O-])c(C(F)(F)F)c2)C1=O | inactive | 
CC[C@H](NC(=O)c1cc(F)ccc1NS(=O)(=O)c1cccc2cccnc12)c1ccccc1 | inactive | 
Oc1ccccc1 | inactive | 
CCCCOC(=O)c1ccc(O)cc1 | inactive | 
c1ccc(C[n+]2cccc3ccccc32)cc1 | inactive | 
COc1cccc([C@H](O)C2CCN(CCc3ccc(F)cc3)CC2)c1OC | inactive | 
CCCCOC(=O)CC(CC(=O)OCCCC)(OC(C)=O)C(=O)OCCCC | inactive | 
Cc1ncc(CO)c(CO)c1O | inactive | 
O=c1c(-c2ccc(O)cc2)coc2cc(O)cc(O)c12 | inactive | 
CN(C)c1ccc(C(=C2C=CC(=[N+](C)C)C=C2)c2ccc(N(C)C)cc2)cc1 | inactive | 
CCCCCCCCCCCC[N+](C)(C)C | inactive | 

SMILES | outcome | AC50
OC12N=C(c3ccccc3)SC1Cc1cc(Cl)ccc12 (stereo not given) | inactive | 
Cc1oc2c(NC(=O)c3c(Cl)cccc3Cl)cccc2c1C(C)(C)O | inactive | 
CCCCCCCCCC(=O)O | inactive | 
Oc1ccc2ccccc2c1 | inactive | 
CCCOC(=O)c1cc(O)c(O)c(O)c1 | inactive | 
O=C1O[C@H]([C@@H](O)CO)C(O)=C1O | inactive | 
CCCCCCCCN(C)CCCCCCCC | inactive | 
O=C(O)Cc1cc(I)c(Oc2ccc(O)c(I)c2)c(I)c1 | inactive | 
CN1C(=O)N(c2ccccc2Br)Cc2cnc(Nc3ccc4c(c3)OCC(CO)O4)nc21 (stereo not given) | inactive | 
O=CCCCC=O | inactive | 
Cc1cc(F)ccc1-c1cc(N2CC[C@@H](O)[C@H]2CO)ncc1N(C)C(=O)C(C)(C)c1cc(C(F)(F)F)cc(C(F)(F)F)c1 | inactive | 
CCCCCCCC[Si](OCC)(OCC)OCC | inactive | 
O=C(O)Cn1c(=O)n(Cc2ccc(Br)cc2F)c(=O)c2ccc(Cl)cc21 | inactive | 
CC(O)CC(C)(C)O (stereo not given) | inactive | 
Cc1ccc2oc(CN(Cc3ccccc3)C(=O)Nc3c(F)cc(F)cc3F)c(-c3ccc(Cl)cc3)c2c1 | inactive | 
OCCO | inactive | 
CCCCCCCCCCCCO | inactive | 
CCCCCCCCOc1ccc(C(=O)c2ccccc2)c(O)c1 | inactive | 
COc1ccc2cc(S(=O)(=O)N[C@H](CC(=O)N[C@H](Cc3ccc(CN4[C@H](C)CCC[C@@H]4C)cc3)C(=O)N(C)C(C)C)c3ccc4c(c3)OCO4)ccc2c1 | inactive | 
CCCCCc1ccc(N)cc1 | inactive | 
